# Article PMC5540273 (PLoS ONE, 2017)
# Values joined by “and” are separate entries in the source; they are usually repeats but may differ in a detail not shown here. Identical values can stand only once. Like-named read-outs stand apart in the source and are kept apart here.
# How the values were obtained:
# HPK1 = settings: concentration: 1 μM, replicates: in singlicate, n = 1
# ICK = settings: concentration: 1 μM, replicates: in singlicate, n = 1
# IGF1R = settings: concentration: 1 μM, replicates: in singlicate, n = 1
# IKK-alpha = system: T1, IKK-alpha; settings: concentration: 1 μM, replicates: in singlicate, n = 1
# T1 construct: gene CHUK
# IKK-beta = system: T2, IKK-beta; settings: concentration: 1 μM, replicates: in singlicate, n = 1
# T2 construct: gene IKBKB
# IKK-epsilon = system: T3, IKK-epsilon; settings: concentration: 1 μM, replicates: in singlicate, n = 1
# T3 construct: gene IKBKE
# INSR = settings: concentration: 1 μM, replicates: in singlicate, n = 1
# IRAK1 = settings: concentration: 1 μM, replicates: in singlicate, n = 1
# IRAK3 = settings: concentration: 1 μM, replicates: in singlicate, n = 1
# IRAK4 = settings: concentration: 1 μM, replicates: in singlicate, n = 1
# ITK = settings: concentration: 1 μM, replicates: in singlicate, n = 1
# [1] = system: JAK1(JH1domain-catalytic); settings: concentration: 1 μM, replicates: in singlicate, n = 1
# [2] = system: JAK1(JH2domain-pseudokinase); settings: concentration: 1 μM, replicates: in singlicate, n = 1
# [3] = system: JAK2(JH1domain-catalytic); settings: concentration: 1 μM, replicates: in singlicate, n = 1
# [4] = system: JAK3(JH1domain-catalytic); settings: concentration: 1 μM, replicates: in singlicate, n = 1
# JNK1 = system: T4, JNK1; settings: concentration: 1 μM, replicates: in singlicate, n = 1
# T4 construct: gene MAPK8
# JNK2 = system: T5, JNK2; settings: concentration: 1 μM, replicates: in singlicate, n = 1
# T5 construct: gene MAPK9
# JNK3 = system: T6, JNK3; settings: concentration: 1 μM, replicates: in singlicate, n = 1
# T6 construct: gene MAPK10
# HUNK = settings: concentration: 1 μM, replicates: in singlicate, n = 1
# INSRR = settings: concentration: 1 μM, replicates: in singlicate; n = 1
# 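Further: KINOMEscan kinase panel screen.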
smiles,measurement,setting,value
NCCNS(=O)(=O)c1ccc(-c2ccnc3[nH]ccc23)cc1 [GSK977617],%Inh,HPK1; 1 µM,59% and 44%
same,%Inh,ICK; 1 µM,19% and 2%
same,%Inh,IGF1R; 1 µM,8% and 16%
same,%Inh,IKK-alpha; 1 µM,97.7% and 94.3%
same,%Inh,IKK-beta; 1 µM,99.4%
same,%Inh,IKK-epsilon; 1 µM,29% and 32%
same,%Inh,INSR; 1 µM,18% and 4%
same,%Inh,IRAK1; 1 µM,81% and 65%
same,%Inh,IRAK3; 1 µM,60% and 39%
same,%Inh,IRAK4; 1 µM,22% and 8%
same,%Inh,ITK; 1 µM,66% and 44%
same,%Inh,[1]; 1 µM,38% and 26%
same,%Inh,[2]; 1 µM,32% and 25%
same,%Inh,[3]; 1 µM,95.6% and 90.8%
same,%Inh,[4]; 1 µM,83% and 84%
same,%Inh,JNK1; 1 µM,42% and 18%
same,%Inh,JNK2; 1 µM,30% and 9%
same,%Inh,JNK3; 1 µM,27% and 15%
CC(C)(CN)c1nc(-c2ccc(Cl)c(O)c2)c(-c2ccncc2)[nH]1.O=C(O)C(F)(F)F [SB-477794],%Inh,HUNK; 1 µM,0% and 16%
same,%Inh,ICK; 1 µM,23% and 0%
same,%Inh,IGF1R; 1 µM,0% and 9%
same,%Inh,IKK-alpha; 1 µM,64% and 34%
same,%Inh,IKK-beta; 1 µM,33% and 0%
same,%Inh,IKK-epsilon; 1 µM,10% and 6%
same,%Inh,INSR; 1 µM,23% and 0%
same,%Inh,IRAK1; 1 µM,62% and 44%
same,%Inh,IRAK4; 1 µM,43% and 0%
same,%Inh,ITK; 1 µM,9% and 0%
same,%Inh,[1]; 1 µM,28% and 15%
same,%Inh,[2]; 1 µM,0% and 2%
same,%Inh,[3]; 1 µM,18% and 8%
same,%Inh,[4]; 1 µM,0% and 28%
same,%Inh,JNK1; 1 µM,41% and 32%
same,%Inh,JNK2; 1 µM,85% and 80%
same,%Inh,JNK3; 1 µM,93.6% and 92.8%
CC(=O)Nc1ccc(COc2ccc(Nc3ccnc4cc(-c5ccccn5)ccc34)cc2)cc1.Cl [GW440148],%Inh,HPK1,10%
same,%Inh,HUNK,22%
same,%Inh,ICK,0%
same,%Inh,IGF1R,0%
same,%Inh,IKK-alpha,0%
same,%Inh,IKK-beta,4%
same,%Inh,IKK-epsilon,21%
same,%Inh,INSRR,0%
same,%Inh,INSR,12%
same,%Inh,IRAK1,0%
same,%Inh,IRAK3,6%
same,%Inh,IRAK4,0%
same,%Inh,ITK,0%
same,%Inh,[1],22%
same,%Inh,[2],0%
same,%Inh,[3],18%
same,%Inh,[4],0%
same,%Inh,JNK1,0%
same,%Inh,JNK2,17%
same,%Inh,JNK3,9%
CCCCCc1nc2c(N)ncnc2n1CCCCC [SKF-97255],%Inh,HPK1,4%
same,%Inh,HUNK,26%
same,%Inh,ICK,0%
same,%Inh,IGF1R,0%
same,%Inh,IKK-alpha,0%
same,%Inh,IKK-beta,0%
same,%Inh,IKK-epsilon,0%
same,%Inh,INSRR,0%
same,%Inh,INSR,0%
same,%Inh,IRAK1,0%
same,%Inh,IRAK3,0%
same,%Inh,IRAK4,0%
same,%Inh,ITK,0%
same,%Inh,[1],0%
same,%Inh,[2],35%
same,%Inh,[3],33%
same,%Inh,[4],0%
same,%Inh,JNK1,0%
same,%Inh,JNK2,0%
same,%Inh,JNK3,0%
Fc1ccc(-c2ncn(CCCN3CCOCC3)c2-c2cccnc2)cc1 [SB-211743],%Inh,HPK1,0%
same,%Inh,HUNK,44%
same,%Inh,ICK,0%
same,%Inh,IGF1R,0%
same,%Inh,IKK-alpha,0%
same,%Inh,IKK-beta,0%
same,%Inh,IKK-epsilon,6%
same,%Inh,INSRR,8%
same,%Inh,INSR,4%
same,%Inh,IRAK1,0%
same,%Inh,IRAK3,64%
same,%Inh,IRAK4,0%
same,%Inh,ITK,0%
same,%Inh,[1],20%
same,%Inh,[2],38%
same,%Inh,[3],21%
same,%Inh,[4],0%
same,%Inh,JNK1,26%
same,%Inh,JNK2,0%
same,%Inh,JNK3,0%
O=c1cc(N2CCOCC2)nc2n(Cc3cccc(F)c3)ccn12 [GSK2297430],%Inh,HPK1,34%
same,%Inh,HUNK,4%
same,%Inh,ICK,0%
same,%Inh,IGF1R,9%
same,%Inh,IKK-alpha,3%
same,%Inh,IKK-beta,5%
same,%Inh,IKK-epsilon,0%
same,%Inh,INSRR,0%
same,%Inh,INSR,0%
same,%Inh,IRAK1,0%
same,%Inh,IRAK3,0%
same,%Inh,IRAK4,1%
same,%Inh,ITK,0%
same,%Inh,[1],8%
same,%Inh,[2],0%
same,%Inh,[3],2%
same,%Inh,[4],0%
same,%Inh,JNK1,21%
same,%Inh,JNK2,13%
same,%Inh,JNK3,0%
CN(C1=C(c2ccccc2)C(=O)NC1=O)c1ccccc1 [SB-334860],%Inh,HPK1,0%
same,%Inh,HUNK,0%
same,%Inh,ICK,13%
same,%Inh,IGF1R,12%
same,%Inh,IKK-alpha,0%
same,%Inh,IKK-beta,0%
same,%Inh,IKK-epsilon,27%
same,%Inh,INSRR,0%
same,%Inh,INSR,5%
same,%Inh,IRAK1,0%
same,%Inh,IRAK3,0%
same,%Inh,IRAK4,0%
same,%Inh,ITK,0%
same,%Inh,[1],0%
same,%Inh,[2],6%
same,%Inh,[3],0%
same,%Inh,[4],14%
same,%Inh,JNK1,0%
same,%Inh,JNK2,21%
same,%Inh,JNK3,15%
Cl.Nc1ncnc2occ(-c3ccc(NC(=O)Nc4cc(C(F)(F)F)ccc4F)cc3)c12 [SB-707548],%Inh,HPK1,85%
same,%Inh,HUNK,15%
same,%Inh,ICK,5%
same,%Inh,IGF1R,5%
same,%Inh,IKK-alpha,86%
same,%Inh,IKK-beta,35%
same,%Inh,IKK-epsilon,63%
same,%Inh,INSRR,0%
same,%Inh,INSR,23%
same,%Inh,IRAK1,35%
same,%Inh,IRAK3,0%
same,%Inh,IRAK4,3%
same,%Inh,ITK,9%
same,%Inh,[1],50%
same,%Inh,[2],7%
same,%Inh,[3],59%
same,%Inh,[4],23%
same,%Inh,JNK1,9%
same,%Inh,JNK2,94.9%
same,%Inh,JNK3,12%
Cc1nnc(-c2ccc3ncc(-c4ccc(S(C)=O)cc4)n3c2)o1 (stereo not drawn),%Inh,HPK1,0%
same,%Inh,HUNK,0%
same,%Inh,ICK,22%
same,%Inh,IGF1R,0%
same,%Inh,IKK-alpha,15%
same,%Inh,IKK-beta,21%
same,%Inh,IKK-epsilon,0%
same,%Inh,INSRR,0%
same,%Inh,INSR,2%
same,%Inh,IRAK1,7%
same,%Inh,IRAK3,23%
same,%Inh,IRAK4,15%
same,%Inh,ITK,7%
same,%Inh,[1],11%
same,%Inh,[2],0%
same,%Inh,[3],0%
same,%Inh,[4],0%
same,%Inh,JNK1,22%
same,%Inh,JNK2,18%
same,%Inh,JNK3,24%
O=C(NOCC1CC1)c1ccc(F)c(F)c1Nc1ccc(I)cc1Cl,%Inh,HPK1,12%
same,%Inh,HUNK,0%
same,%Inh,ICK,100%
same,%Inh,IGF1R,0%
same,%Inh,IKK-alpha,46%
same,%Inh,IKK-beta,35%
same,%Inh,IKK-epsilon,0%
same,%Inh,INSRR,0%
same,%Inh,INSR,0%
same,%Inh,IRAK1,0%
same,%Inh,IRAK3,0%
same,%Inh,IRAK4,0%
same,%Inh,ITK,0%
same,%Inh,[1],0%
same,%Inh,[2],0%
same,%Inh,[3],0%
same,%Inh,[4],0%
same,%Inh,JNK1,0%
same,%Inh,JNK2,0%
same,%Inh,JNK3,0%
